Test results published in PubChem BioAssay AID2289 (National Center for Advancing Translational Sciences (NCATS), 2010).
The whole screen tested about 340,000 compounds, of which about 3,300 (0.97%) were called active. Inconclusive results (about 9%) are left out. Calls come from the whole dose curve; as a rule, active = well fitted inhibition curve with a large enough effect; inconclusive = small, poorly fitted or top-dose-only effect, or effect the other way; inactive = flat fitted curve, though single readings scatter. The list shows a part of the results.

test: qHTS Assay for Modulators of miRNAs and/or Inhibitors of miR-21; conditions: HeLa miR-21-FLuc reporter, luciferase luminescence, 48 h; actives lower the signal; note: nearly all actives have a fitted effect of over 55% in size
In short: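 HeLa miR-21-FLuc reporter line, endogenous miR-21; 2000 cells/well in DMEM/10% FBS; compound titration up to ~40uM final, 48 h, 37 degree Celsius; luciferase detection reagent, 15 min lysis, CCD luminescence.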
Potency is the fitted concentration of half-maximal effect.

Potency, active:
Cn1ccsc1=NC(=O)c1ccc(OC(F)(F)F)cc1 4.65 µM
CCCCOc1ccc(C(=O)N=c2sccn2C)cc1OC 4.65 µM
CCCCCc1ccc(-c2ccc(C(=O)Oc3ccc(C(=O)OC)cc3)cc2)nc1 0.656 µM
CCCCCc1ccc(-c2ccc(Br)cc2)nc1 3.69 µM
CCCCc1ccc(-c2ccc(Br)cc2)nc1 3.69 µM
CCCCCc1ccc(-c2nnc(N)s2)cc1 16.5 µM
CCCCOc1ccc(-c2nnc(N)s2)cc1 14.7 µM
CCCOc1ccc(-c2nnc(N)s2)cc1 5.21 µM
COc1cc(-c2cc(=O)c3ccccc3o2)ccc1O 8.26 µM
COc1cc(-c2cc(=O)c3c(O)cc(O)cc3o2)ccc1O 4.14 µM
CCS(=O)(=O)n1nc(-c2ccc(Cl)cc2)nc1SCc1ccccc1 8.26 µM
CC(=O)c1cc(C#N)c(SCc2ccccn2)nc1C 7.36 µM
CC(=O)c1cc(C#N)c(SCc2ccccc2)nc1C 13.1 µM
CC(=O)c1cnc2nc(SCc3ccccc3)nn2c1C 5.21 µM
C=CCNCCCCOc1ccc(OCc2ccccc2)cc1 7.36 µM
CC(O)CNCCCCOc1ccc(OCc2ccccc2)cc1 (stereo not drawn) 9.27 µM
COCCCNCCCCOc1ccc(OCc2ccccc2)cc1 18.5 µM
CC(C)(C)C1(C)OC(=O)C(=Cc2ccc(OCC(=O)Nc3ccccc3)cc2)C(=O)O1 (stereo not drawn) 11.7 µM
Cc1ccc(C(=O)NCc2ccc3c(c2)CCO3)cc1C 10.4 µM
COC(=O)c1ccc(N=NN2CCOCC2)cc1 7.36 µM
O=C(O)c1cccc(N=NN2CCCCCC2)c1 0.165 µM
COC(=O)c1ccc(N=NN2CCCCC2)cc1 7.36 µM
COC(=O)c1ccc(N=NN2CCCCCC2)cc1 5.85 µM
Cc1cc(C(F)(F)F)c(C#N)c(SCC(=O)Nc2nc3cc(Br)ccc3s2)n1 3.69 µM
Cc1ccc(NC2Nc3cc(C)nn3S2)c(C)c1 (stereo not drawn) 6.56 µM
CCc1ccc(NC2Nc3cc(C)nn3S2)cc1 (stereo not drawn) 1.65 µM
Cc1csc(SCc2nnc(-c3ccc(Cl)cc3)o2)n1 4.65 µM
O=C(CSc1nc2ccccc2s1)N/N=C/c1ccccc1C(=O)O 16.5 µM
Cc1c(C=O)c2cc(OCc3ccccc3)ccc2n1C 4.14 µM
COc1ccc(-c2nc3n(c2C)Cc2ccccc2-3)cc1 6.56 µM
Cc1ccc(N=Nc2c(O)[nH]c3ccc(F)cc23)cc1 1.31 µM
Oc1[nH]c2ccccc2c1N=Nc1ccc(F)cc1 5.85 µM
CCOC(=O)c1c(C)[nH]c(C(=O)CSc2nccc(C)n2)c1C 4.65 µM
CCOC(=O)c1c(C)[nH]c(C(=O)CSc2ccc(Cl)cc2)c1C 7.36 µM
CCOC(=O)c1c(C)[nH]c(C(=O)COC(=O)CNC(=O)c2ccccc2Cl)c1C 13.1 µM
CCOC(=O)c1c(C)[nH]c(C(=O)COC(=O)C2CC2C)c1C (stereo not drawn) 2.61 µM
CCOC(=O)c1c(C)[nH]c(C(=O)COC(=O)CCSc2ccccc2)c1C 13.1 µM
CCCOc1cccc(C(=O)Nc2ccc(Br)cc2F)c1 1.85 µM
Cc1nn(-c2ccccc2)c(Cl)c1/C=N/NC(=O)c1ccnn1C 5.21 µM
C/C(=N\Nc1ccc([N+](=O)[O-])cc1)c1ccco1 3.69 µM
Cc1ccc(CSc2ccc(-c3ccco3)nn2)cc1 6.56 µM
COC(=O)c1c(-c2cccnc2)csc1NC(=O)c1cc(C)on1 2.07 µM
COc1ccccc1NC(=O)Nc1nnc(C(C)C)s1 14.7 µM
Cc1ccc2oc(C(=O)N3CCCCCC3)c(C)c2c1 6.56 µM
Oc1c(/C=N/Nc2cccc3cccnc23)ccc2ccccc12 7.36 µM
CCC(=O)N1CCC(c2ccc(OC)cc2)=N1 13.1 µM
COc1cc(/C=N/O)ccc1OCc1ccc([N+](=O)[O-])cc1 3.29 µM
Cc1ccc(C(=O)Cn2cnc3ccccc3c2=O)cc1 5.85 µM
Cc1cc(C(=O)N/N=C/c2c(C)nn(-c3ccccc3)c2C)c(C)o1 8.26 µM
Cc1ccccc1-c1nnc(Cc2ccccc2)o1 4.14 µM
c1ccc(CN2CCN(c3nc4ccccc4s3)CC2)cc1 1.31 µM
Cc1c(-c2ccccc2)[nH]n2c(=O)c3c(nc12)CCCC3 2.93 µM
O=C(NNC(=S)Nc1ccccc1)c1ccc(O)cc1 7.36 µM
Cc1cc(C)c(C#N)c(SCC(=O)Nc2nonc2N)n1 14.7 µM
O=C(Nc1ccc(Cl)cc1)c1ccc(-c2ccccn2)s1 0.736 µM
Cn1cc(C(=O)Nc2ccc3c(c2)CCC3)cn1 7.36 µM
CCc1ccc(C(=O)Nc2ccc3nc(C)ccc3c2)cc1 3.29 µM
Nc1ccc(C(=O)OCc2nc3ccccc3s2)cc1 16.5 µM
Cn1cc(Cl)c(C(=O)N/N=C/c2ccc3c4c(cccc24)CC3)n1 1.65 µM
COc1ccc(/C=N/Nc2ccc(C(=O)O)cc2)cc1Br 0.104 µM
O=C(Nc1ccsc1C(=O)O)c1cccc(C(F)(F)F)c1 7.36 µM
O=S(=O)(Cc1cc(-c2ccccc2)no1)c1ccccc1 14.7 µM
Cc1cc(Cl)c2oc(C(=O)N(C)C(C)c3ccccn3)c(C)c2c1 (stereo not drawn) 14.7 µM
CCn1c(O)c(/C=C2\C=Nc3ccccc32)sc1=Nc1ccccc1 7.36 µM
CC1(C)C=Cc2cc3ccc(=O)oc3cc2O1 13.1 µM
COc1ccc(CNC(=S)N/N=C(/C)c2ccccc2)cc1 11.7 µM
COC(=O)c1ccc(NN=Nc2ccc(C)cc2)cc1 2.07 µM
COc1ccc(-c2cc3nc(C)cc(C)n3n2)cc1 3.29 µM
